{
  "source": "PubChem BioAssay (EPA / NIEHS)",
  "note": "Where a structure was tested more than once in an assay, its records may differ in their call. Calls of active or inactive are those of the source. Rule for the calls: active = hit-call score of the fitted dose curve at least 0.9, where 1 is the maximum; inactive = score below 0.9.",
  "data": [
    {"target": "Signal transducer and activator of transcription 3 (Homo sapiens) (UniProt P40763)", "sequence (P40763 whole entry, looked up)": "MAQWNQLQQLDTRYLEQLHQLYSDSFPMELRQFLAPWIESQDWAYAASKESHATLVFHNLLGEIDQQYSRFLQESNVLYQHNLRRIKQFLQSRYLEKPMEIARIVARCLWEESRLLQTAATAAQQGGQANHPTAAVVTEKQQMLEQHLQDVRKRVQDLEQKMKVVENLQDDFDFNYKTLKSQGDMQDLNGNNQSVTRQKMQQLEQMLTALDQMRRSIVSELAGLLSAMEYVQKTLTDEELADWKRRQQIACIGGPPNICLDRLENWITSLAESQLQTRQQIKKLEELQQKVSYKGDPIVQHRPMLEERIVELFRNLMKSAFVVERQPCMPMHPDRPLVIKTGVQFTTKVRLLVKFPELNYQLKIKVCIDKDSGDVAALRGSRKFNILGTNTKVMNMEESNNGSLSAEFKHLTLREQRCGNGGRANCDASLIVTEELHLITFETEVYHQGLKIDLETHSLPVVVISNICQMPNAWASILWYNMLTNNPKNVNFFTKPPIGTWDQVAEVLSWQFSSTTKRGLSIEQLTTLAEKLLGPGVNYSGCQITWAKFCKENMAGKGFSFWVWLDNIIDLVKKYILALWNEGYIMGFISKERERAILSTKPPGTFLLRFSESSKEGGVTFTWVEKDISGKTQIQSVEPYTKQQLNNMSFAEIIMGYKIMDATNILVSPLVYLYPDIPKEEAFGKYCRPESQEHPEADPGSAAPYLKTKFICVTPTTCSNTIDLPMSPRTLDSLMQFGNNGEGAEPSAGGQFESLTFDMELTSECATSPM", "experiment": "ATG_STAT3_CIS: Attagene CIS-FACTORIAL HepG2 Assay for human Signal Transducer and Activator of Transcription 3 (STAT3) (AID 2282963)", "conditions": "HepG2, Attagene cis-factorial STAT3 reporter transcription; actives raise or lower the signal", "protocol": "ATG_CIS is a cell-based, multiplexed-readout assay that uses HepG2, a human liver cell line, with measurements taken at 24 hours after chemical dosing in a 24-well plate.ATG_STAT3_CIS is one of 52 assay component(s) measured or calculated from the ATG_CIS assay. It is designed to make measurements of mRNA induction, a form of inducible reporter, as detected with fluorescence intensity signals by Reverse transcription polymerase chain reaction (RT-PCR) and Capillary electrophoresis technology.Data from the assay component ATG_STAT3_CIS was analyzed into 1 assay endpoint. This assay endpoint, ATG_STAT3_CIS, was analyzed with bidirectional fitting relative to DMSO as the negative control and baseline of activity. Using a type of inducible reporter, measures of mRNA for gain or loss-of-signal activity can be used to understand the reporter gene at the transcription factor-level as they relate to the gene STAT3. Furthermore, this assay endpoint can be referred to as a primary readout, because this assay has produced multiple assay endpoints where this one serves a reporter gene function. To generalize the intended target to other relatable targets, this assay endpoint is annotated to the dna binding intended target family, where the subfamily is stat protein.\nHuman liver HepG2 cells are transiently transfected with multiple reporter transcription units (MRTUs) in 6-well plates using FuGene 6 reagent (Roche; 3 ml FuGene/1 mg DNA). The MRTU constructs are regulated by a cis-regulating element (promoter). […] A major difference between the CIS and TRANS system is that in CIS activities of endogenous TFs are measured, whereas the TRANS assay evaluates changes in activities of exogenous, chimeric NR-Gal4 proteins. […] At the end of 24 hour incubation, total RNA was isolated using TriZol reagent (Invitrogen). The isolated RNA is then reverse-transcribed using oligo(dT) primer and Mo-MLV reverse transcriptase (Invitrogen) with DNAse I (Ambion) treatment for 30 min. The one-tenth of the produced cDNA was amplified by PCR using Taq DNA polymerase (Invitrogen) and two reporter sequence-specific primers. The PCR products were fluorescently labeled by primer extension with 6-arboxyfluorescein (6-FAM) 5'-labeled reporter sequence-specific primer (2 min at 95 C, 20 s at 68 C and 10 min at 72 C) and these products were digested with 5U of HpaI (New England Biolabs) for 2h at 37 C. The fragments were purified using Qiaquick PCR columns (Qiagen), analyzed on an ABI 3130xL genetic analyzer (Applied Biosystems) with peak positions identified by using a set of X-rhodamine (ROX)-labeled MapMarker1000 molecular weight standards (BioVentures). The raw capillary electrophoresis data was processed using Attagraph software (Attagene).", "values": [
      {"smiles": "CC(=O)[C@H]1CC[C@H]2[C@@H]3CCC4=CC(=O)CC[C@]4(C)[C@H]3CC[C@]12C", "outcome": "inactive", "AC50": "180 µM (active)"},
      {"smiles": "O=C(O)C1(C(=O)Nc2ccc(Cl)cc2Cl)CC1", "outcome": "inactive"},
      {"smiles": "c1ccc2[nH]c(-c3cscn3)nc2c1", "outcome": "inactive"},
      {"smiles": "S=C(S)NCCNC(=S)S.[Mn+2].[S-]C([S-])=NCCN=C([S-])[S-].[Zn+2]", "outcome": "inactive"},
      {"smiles": "C#CCOC(=O)[C@@H](C)Oc1ccc(Oc2ncc(Cl)cc2F)cc1", "outcome": "inactive"},
      {"smiles": "COC(=O)c1ccc(CNS(C)(=O)=O)cc1S(=O)(=O)NC(=O)Nc1nc(OC)cc(OC)n1", "outcome": "inactive"},
      {"smiles": "O=C(O)c1ccccc1", "outcome": "inactive"},
      {"smiles": "CCCCOC(=O)[C@@H](C)Oc1ccc(Oc2ccc(C(F)(F)F)cn2)cc1", "outcome": "inactive"},
      {"smiles": "CSC(=O)c1cccc2nnsc12", "outcome": "inactive"},
      {"smiles": "CCOC(=O)c1ccc(O)cc1", "outcome": "inactive"},
      {"smiles": "CC(C)(c1ccc(O)cc1)c1ccc(O)cc1", "AC50": "33.4 µM (active)", "outcome": "inactive"},
      {"smiles": "CCCOC(=O)NCCCN(C)C", "outcome": "inactive"},
      {"smiles": "CCCCC(CC)CN1C(=O)C2C3C=CC(C3)C2C1=O", "note": "(stereo not given)", "outcome": "inactive"},
      {"smiles": "COC(=O)c1ccccc1S(=O)(=O)NC(=O)Nc1nc(OC(F)F)cc(OC(F)F)n1", "outcome": "inactive"},
      {"smiles": "OB(O)O", "outcome": "inactive"},
      {"smiles": "CCOC(=O)NCCOc1ccc(Oc2ccccc2)cc1", "outcome": "inactive"},
      {"smiles": "CCCCCCC(C)OC(=O)COc1nc(F)c(Cl)c(N)c1Cl", "note": "(stereo not given)", "outcome": "inactive"},
      {"smiles": "CCOC(=O)[C@H](C)Oc1ccc(Oc2nc3ccc(Cl)cc3o2)cc1", "outcome": "inactive"},
      {"smiles": "O=C(c1ccccc1)C1CCCCC1", "outcome": "inactive"},
      {"smiles": "COc1c(Cl)ccc(Cl)c1C(=O)O", "outcome": "inactive"},
      {"smiles": "COC(=O)CSc1cc(N=c2sc(=O)n3n2CCCC3)c(F)cc1Cl", "outcome": "inactive"},
      {"smiles": "CCCCOC(=O)C(C)Oc1ccc(Oc2ccc(C(F)(F)F)cn2)cc1", "note": "(stereo not given)", "outcome": "inactive"},
      {"smiles": "CCOC(=O)COc1cc(-n2ncc(C(F)(F)F)c(C)c2=O)c(F)cc1Cl", "outcome": "inactive"},
      {"smiles": "C[C@]12CC[C@@H]3c4ccc(O)cc4C[C@@H](CCCCCCCCCS(=O)CCCC(F)(F)C(F)(F)F)[C@H]3[C@@H]1CC[C@@H]2O", "note": "(stereo not given in full)", "outcome": "inactive"},
      {"smiles": "COC(=O)c1ccc(I)cc1S(=O)(=O)NC(=O)Nc1nc(C)nc(OC)n1", "outcome": "inactive"},
      {"smiles": "CCCN(CCC)c1c([N+](=O)[O-])cc(C(F)(F)F)c(N)c1[N+](=O)[O-]", "outcome": "inactive"},
      {"smiles": "COC(=O)c1ccccc1C(=O)O", "outcome": "inactive"},
      {"smiles": "CC(C)CCCCCCc1ccc(O)cc1", "outcome": "inactive"},
      {"smiles": "CCCOC(=O)c1ccc(C(=O)OCCC)nc1", "outcome": "inactive"},
      {"smiles": "C[C@]12C[C@H](O)[C@H]3[C@@H](CCC4=CC(=O)CC[C@@]43C)[C@@H]1CC[C@@H]2C(=O)CO", "outcome": "inactive"},
      {"smiles": "S=C([S-])NCCNC(=S)[S-].[Mn+2]", "outcome": "inactive"},
      {"smiles": "O=C(c1ccc(O)cc1O)c1ccc(O)cc1O", "outcome": "inactive"},
      {"smiles": "CCC(O)=C1C(=O)CC(C(=O)O)CC1=O", "note": "(stereo not given)", "outcome": "inactive"},
      {"smiles": "COCCO", "outcome": "inactive"},
      {"smiles": "CCCCCOC(=O)COc1cc(N2C(=O)C3=C(CCCC3)C2=O)c(F)cc1Cl", "outcome": "inactive"},
      {"smiles": "CC1(C)C(C=C(Cl)Cl)C1C(=O)OCc1cccc(Oc2ccccc2)c1", "note": "(stereo not given)", "outcome": "inactive"},
      {"smiles": "CC(=O)S[C@@H]1CC2=CC(=O)CC[C@]2(C)[C@H]2CC[C@@]3(C)[C@@H](CC[C@@]34CCC(=O)O4)[C@H]12", "AC50": "178 µM (active)", "outcome": "inactive"}
    ]}
  ]
}
